Results published in PubChem BioAssay (NCATS).
Results filed as inconclusive are left out. Active and inactive are the calls of the source. Unless noted, calls come from the whole dose curve; as a rule, active = well fitted curve in the direction sought with a large enough effect; inconclusive = small, poorly fitted or top-dose-only effect, or another doubt; inactive = no such curve, though single readings can be large; an effect the other way counts as inactive or inconclusive.

What was measured:
[1] = Primary qHTS for small molecule stabilizers of the endoplasmic reticulum resident proteome: Secreted ER Calcium Modulated Protein (SERCaMP) assay (AID 1508630); note: % is set by controls: 0 for no effect and ±100 for the full control effect
Summary of the method: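 GLuc-SERCaMP-expressing SH-SY5Y cells, pretreated 16 h with compound, are challenged with thapsigargin to empty ER calcium stores; after 4 h, coelenterazine is added directly to the medium and luminescence is imaged.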

[2] = biological target: Lysosomal acid glucosylceramidase (Homo sapiens) (UniProt P04062); assay: Glucocerebrosidase-p2 (AID 348; in the data active = potency below about 10 µM; note: potency is the fitted concentration of half-maximal effect); details: purified GBA, blue fluorogenic substrate, 40 min
Chain of Lysosomal acid glucosylceramidase (Homo sapiens) (P04062 whole entry, looked up): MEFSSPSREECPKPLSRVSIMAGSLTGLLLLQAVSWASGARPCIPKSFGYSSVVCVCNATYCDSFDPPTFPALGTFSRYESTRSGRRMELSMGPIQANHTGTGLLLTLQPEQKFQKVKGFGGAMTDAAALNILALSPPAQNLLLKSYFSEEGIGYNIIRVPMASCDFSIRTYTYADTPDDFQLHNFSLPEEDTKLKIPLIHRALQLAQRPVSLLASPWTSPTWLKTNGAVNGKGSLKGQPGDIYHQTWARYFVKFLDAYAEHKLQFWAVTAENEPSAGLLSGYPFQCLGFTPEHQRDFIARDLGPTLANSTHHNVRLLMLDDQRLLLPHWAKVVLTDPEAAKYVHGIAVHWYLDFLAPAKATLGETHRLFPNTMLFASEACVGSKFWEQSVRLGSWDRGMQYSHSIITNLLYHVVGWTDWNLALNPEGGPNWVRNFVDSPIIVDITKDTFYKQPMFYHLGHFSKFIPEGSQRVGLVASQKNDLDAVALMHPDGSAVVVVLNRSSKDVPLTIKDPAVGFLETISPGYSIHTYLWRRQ
Summary of the method: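 Compounds titrated from 0.6 nM upwards against 0.2 nM enzyme in pH 5.9 citric acid/KH2PO4, taurocholate, tween-20; blue fluorogenic substrate 80 uM, 40 min room temperature, stopped and read Ex 365/Em 440 for AC50.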

[3] = AP1 Signaling Pathway (AID 357; active = well fitted curve in either direction with a large enough effect, not every such curve was filed as active;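 note: ME-180 reporter cells stimulated with EGF at its EC50 level; % is set by controls: 0 for no effect and ±100 for the full control effect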); details: ME-180 AP-1-bla reporter, EGF-induced, beta-lactamase ratio, 5 h; at 7.69 µM (top of the series) unless noted
Summary of the method: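 Cells are seeded overnight, exposed to compound titrations and an EC50 level of EGF for 5 hours at 37 °C, then loaded with CCF4 dye for 2.5 hours. Beta-lactamase activity under the AP-1 element is read as a blue/green ratio.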

[4] = biological target: Cytochrome P450 1A2 (Homo sapiens) (UniProt P05177); assay: p450-cyp1a2 (AID 410; calls by dose curve; note: potency is the fitted concentration of half-maximal effect;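 for activity change, negative = inhibition: -100% = full effect of reference inhibitor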)
Chain of Cytochrome P450 1A2 (Homo sapiens) (P05177 whole entry, looked up): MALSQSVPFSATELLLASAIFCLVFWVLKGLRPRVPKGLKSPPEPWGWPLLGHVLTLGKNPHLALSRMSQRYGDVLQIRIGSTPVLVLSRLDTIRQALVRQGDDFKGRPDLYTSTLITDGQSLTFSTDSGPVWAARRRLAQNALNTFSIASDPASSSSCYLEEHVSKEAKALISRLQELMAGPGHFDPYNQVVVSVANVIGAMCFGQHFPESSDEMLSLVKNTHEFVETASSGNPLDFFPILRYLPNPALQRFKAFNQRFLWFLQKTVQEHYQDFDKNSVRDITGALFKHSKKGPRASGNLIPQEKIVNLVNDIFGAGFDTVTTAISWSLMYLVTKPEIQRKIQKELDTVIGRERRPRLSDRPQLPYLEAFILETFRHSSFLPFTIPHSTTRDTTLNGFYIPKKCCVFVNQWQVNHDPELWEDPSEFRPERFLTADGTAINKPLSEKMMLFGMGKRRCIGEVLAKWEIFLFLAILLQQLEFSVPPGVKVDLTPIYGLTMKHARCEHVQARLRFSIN
Summary of the method: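 20nM CYP1A2 with 100uM Luciferin-ME (at Km) in 100mM KPO4; compound preincubated 10 min, NADPH regeneration added, 60 min at room temperature. Luciferin quantified by luminescence after detection reagent; normalized to 57 uM furafylline.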

[5] = NFAT Signaling Pathway (AID 444; active = well fitted curve in either direction with a large enough effect, not every such curve was filed as active;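 note: carbachol stimulus at about its EC50 of 1 µM final; % is set by controls: 0 for no effect and ±100 for the full control effect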); details: Jurkat NFAT-bla M1, carbachol, beta-lactamase ratio, 5 h; at 7.69 µM (top of the series) unless noted
Summary of the method: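 Jurkat cells with NFAT-driven β-lactamase reporter and co-expressed M1 receptor, stimulated with carbachol (final 1 uM, ~EC50), compound titration, 5 h at 37 °C. CCF4 loaded 1 h at RT; 460/530 nm ratio gave %activity and AC50.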

[6] = Stat Signaling Pathway (AID 446; active = well fitted curve in either direction with a large enough effect, not every such curve was filed as active;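 note: ME-180 cervical cancer cells given 40 pM IL-6 alongside compound; SIE-controlled beta-lactamase reporter measured as 460/530 nm FRET emission ratio; % is set by controls: 0 for no effect and ±100 for the full control effect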); details: ME-180 SIE beta-lactamase reporter, IL-6 stimulated, 5 h; at 7.69 µM (top of the series) unless noted
Summary of the method: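 ME-180 SIE-bla cells; overnight plating; cpd + IL-6 40 pM, 5 h, 37 C; LiveBLAzer 2.5 h RT; 460/530 nm emission ratio. Normalized to 300 pM IL-6 and 125 nM JAK inhibitor controls.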

[7] = biological target: Glucocorticoid receptor (Homo sapiens) (UniProt P04150); assay: GR-EFC Redistribution (AID 451; calls by dose curve; note: potency is the fitted concentration of half-maximal effect); details: CHO-K1 GR-EFC translocation, beta-gal luminescence, 2 h
Chain of Glucocorticoid receptor (Homo sapiens) (P04150 whole entry, looked up, the tested form may be a part): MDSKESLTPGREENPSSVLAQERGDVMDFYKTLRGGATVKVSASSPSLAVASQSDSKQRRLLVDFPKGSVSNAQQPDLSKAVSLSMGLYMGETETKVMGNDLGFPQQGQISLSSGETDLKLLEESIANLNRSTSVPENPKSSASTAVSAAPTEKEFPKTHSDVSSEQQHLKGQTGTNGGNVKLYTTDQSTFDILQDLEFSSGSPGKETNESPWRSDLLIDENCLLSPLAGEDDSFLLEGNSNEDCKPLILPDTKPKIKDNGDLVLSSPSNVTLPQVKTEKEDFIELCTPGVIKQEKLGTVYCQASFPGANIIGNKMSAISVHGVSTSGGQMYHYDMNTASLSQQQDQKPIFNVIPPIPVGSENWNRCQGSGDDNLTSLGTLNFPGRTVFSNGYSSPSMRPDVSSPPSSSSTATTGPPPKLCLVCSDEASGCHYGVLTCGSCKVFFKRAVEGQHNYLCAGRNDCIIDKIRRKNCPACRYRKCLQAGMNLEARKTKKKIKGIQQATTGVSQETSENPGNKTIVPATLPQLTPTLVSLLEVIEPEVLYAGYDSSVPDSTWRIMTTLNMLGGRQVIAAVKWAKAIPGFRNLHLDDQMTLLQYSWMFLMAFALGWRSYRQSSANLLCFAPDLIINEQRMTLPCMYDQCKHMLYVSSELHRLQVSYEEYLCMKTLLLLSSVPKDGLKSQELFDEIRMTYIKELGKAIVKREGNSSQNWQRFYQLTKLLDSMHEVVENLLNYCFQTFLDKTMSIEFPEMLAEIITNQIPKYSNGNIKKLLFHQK
Summary of the method: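 CHO-K1 cells expressing nuclear EA and GR-ED fragments of b-gal; compounds titrated up to 46 uM final, 2 h at 37 C. GR nuclear translocation read as complemented b-gal luminescence after 1 h RT detection.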

[8] = biological target: Mitogen-activated protein kinase 10 (Mus musculus) (UniProt Q61831); assay: JNK3 AlphaScreen Assay (AID 530; active = well fitted curve in either direction with a large enough effect, not every such curve was filed as active)
Summary of the method: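 Pre-activated (IL-1β/TNFα) JNK3 in HepG2 lysates phosphorylates biotin-GST-cJun(1-79), 10 uM ATP; anti-phospho-cJun(Ser73) AlphaScreen read at room temperature, pH 7.6 Tris buffer. Compounds pre-incubated 15 min as titrations.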

[9] = biological target: 3',5'-cyclic-AMP phosphodiesterase 4B (Homo sapiens) (UniProt Q07343); assay: qHTS Assay for Inhibitors of PDE-IV (AID 607; active = well fitted activation curve with a large enough effect in the main read-out, with a control signal flat, not every such curve was filed as active; note: % of control where 0% means no effect)
Chain of 3',5'-cyclic-AMP phosphodiesterase 4B (Homo sapiens) (Q07343 whole entry, looked up): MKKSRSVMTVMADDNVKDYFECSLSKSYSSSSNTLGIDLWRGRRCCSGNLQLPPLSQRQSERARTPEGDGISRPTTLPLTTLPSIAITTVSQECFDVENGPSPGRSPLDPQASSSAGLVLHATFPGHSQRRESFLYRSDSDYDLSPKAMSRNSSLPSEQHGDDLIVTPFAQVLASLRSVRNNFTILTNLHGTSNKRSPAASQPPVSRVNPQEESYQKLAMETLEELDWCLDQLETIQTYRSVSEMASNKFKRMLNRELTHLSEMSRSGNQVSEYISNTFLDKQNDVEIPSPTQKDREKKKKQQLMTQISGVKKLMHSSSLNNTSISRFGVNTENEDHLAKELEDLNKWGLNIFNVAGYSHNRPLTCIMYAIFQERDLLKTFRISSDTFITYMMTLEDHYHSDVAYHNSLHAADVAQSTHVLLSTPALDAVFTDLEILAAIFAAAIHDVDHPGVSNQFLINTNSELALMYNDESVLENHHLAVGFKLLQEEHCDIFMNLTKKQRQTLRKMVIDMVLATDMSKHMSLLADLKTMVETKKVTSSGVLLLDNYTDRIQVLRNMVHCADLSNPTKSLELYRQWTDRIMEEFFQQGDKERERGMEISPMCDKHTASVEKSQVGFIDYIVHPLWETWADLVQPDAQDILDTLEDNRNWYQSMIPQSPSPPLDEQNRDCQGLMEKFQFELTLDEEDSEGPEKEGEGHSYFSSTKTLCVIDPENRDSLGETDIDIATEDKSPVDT
Summary of the method: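 ACTOne HEK293 cells carry a modified cAMP-gated CNG channel and express endogenous PDE4; plated 1000 cells/well, compounds up to 22.9 uM final. Membrane-potential dye fluorescence (ex 535/em 590) was read; parental cells received 10 uM forskolin + 100 uM RO 20-1724.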

[10] = qHTS Assay for Lipid Storage Modulators (AID 1519; calls by dose curve); details: Drosophila S3 cells, BODIPY lipid droplet/cell ratio, laser cytometry, cells loaded with oleic acid; for activity change, negative = inhibition: at 57.5 µM (top of the series)
Summary of the method: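 Cells seeded at 5,000 per well were treated with compounds over a concentration series and loaded with oleic acid (400 uM, as added). Lipid droplet fluorescence (488 nm excitation, 500-530 nm channel) was read by laser-scanning cytometry and normalized to 20 uM Triacsin C.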

[11] = biological target: Rap guanine nucleotide exchange factor 3 (Homo sapiens) (UniProt O95398); assay: Confirmatory qHTS for agonist of cAMP-regulated guanine nucleotide exchange factor 3 (EPAC1) (AID 1645881);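 note: EPAC1 catalysed release of BODIPY-GDP from Rap1B seen as fluorescence loss; 100% = effect of cAMP agonist control; nearly all actives have a fitted effect of over 75% in size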
Chain of Rap guanine nucleotide exchange factor 3 (Homo sapiens) (O95398 whole entry, looked up): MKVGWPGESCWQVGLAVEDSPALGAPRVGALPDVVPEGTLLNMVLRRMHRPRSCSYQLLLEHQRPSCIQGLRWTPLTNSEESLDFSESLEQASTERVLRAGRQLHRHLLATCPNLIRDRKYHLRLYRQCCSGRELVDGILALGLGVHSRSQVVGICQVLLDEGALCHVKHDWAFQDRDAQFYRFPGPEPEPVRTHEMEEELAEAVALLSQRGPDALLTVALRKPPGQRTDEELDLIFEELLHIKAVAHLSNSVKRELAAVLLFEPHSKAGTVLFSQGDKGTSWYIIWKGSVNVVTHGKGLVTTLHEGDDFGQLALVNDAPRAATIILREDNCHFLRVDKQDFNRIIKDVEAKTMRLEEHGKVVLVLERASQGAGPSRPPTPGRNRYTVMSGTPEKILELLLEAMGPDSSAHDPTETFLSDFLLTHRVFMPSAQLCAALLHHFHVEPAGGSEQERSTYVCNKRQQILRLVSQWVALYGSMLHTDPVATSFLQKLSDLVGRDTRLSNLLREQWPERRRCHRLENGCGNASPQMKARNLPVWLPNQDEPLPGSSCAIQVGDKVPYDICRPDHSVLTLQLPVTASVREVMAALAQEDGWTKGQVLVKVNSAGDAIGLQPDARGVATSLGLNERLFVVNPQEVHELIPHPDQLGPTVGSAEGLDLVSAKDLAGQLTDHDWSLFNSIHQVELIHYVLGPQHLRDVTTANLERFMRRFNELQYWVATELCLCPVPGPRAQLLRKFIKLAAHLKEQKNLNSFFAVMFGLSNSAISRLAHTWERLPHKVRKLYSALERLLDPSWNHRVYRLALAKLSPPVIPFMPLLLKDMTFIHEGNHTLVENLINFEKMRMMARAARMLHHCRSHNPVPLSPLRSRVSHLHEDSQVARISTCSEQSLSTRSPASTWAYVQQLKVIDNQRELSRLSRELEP

[12] = biological target: Rap guanine nucleotide exchange factor 4 (Homo sapiens) (UniProt Q8WZA2); assay: Confirmatory qHTS for agonist of cAMP-regulated guanine nucleotide exchange factor 4 (EPAC2) (AID 1645884);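 note: nucleotide exchange releases bodipy-GDP from Rap1 and this lowers its fluorescence; % is set by controls: 0 for no effect and ±100 for the full control effect; nearly all actives have a fitted effect of over 65% in size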
Chain of Rap guanine nucleotide exchange factor 4 (Homo sapiens) (Q8WZA2 whole entry, looked up): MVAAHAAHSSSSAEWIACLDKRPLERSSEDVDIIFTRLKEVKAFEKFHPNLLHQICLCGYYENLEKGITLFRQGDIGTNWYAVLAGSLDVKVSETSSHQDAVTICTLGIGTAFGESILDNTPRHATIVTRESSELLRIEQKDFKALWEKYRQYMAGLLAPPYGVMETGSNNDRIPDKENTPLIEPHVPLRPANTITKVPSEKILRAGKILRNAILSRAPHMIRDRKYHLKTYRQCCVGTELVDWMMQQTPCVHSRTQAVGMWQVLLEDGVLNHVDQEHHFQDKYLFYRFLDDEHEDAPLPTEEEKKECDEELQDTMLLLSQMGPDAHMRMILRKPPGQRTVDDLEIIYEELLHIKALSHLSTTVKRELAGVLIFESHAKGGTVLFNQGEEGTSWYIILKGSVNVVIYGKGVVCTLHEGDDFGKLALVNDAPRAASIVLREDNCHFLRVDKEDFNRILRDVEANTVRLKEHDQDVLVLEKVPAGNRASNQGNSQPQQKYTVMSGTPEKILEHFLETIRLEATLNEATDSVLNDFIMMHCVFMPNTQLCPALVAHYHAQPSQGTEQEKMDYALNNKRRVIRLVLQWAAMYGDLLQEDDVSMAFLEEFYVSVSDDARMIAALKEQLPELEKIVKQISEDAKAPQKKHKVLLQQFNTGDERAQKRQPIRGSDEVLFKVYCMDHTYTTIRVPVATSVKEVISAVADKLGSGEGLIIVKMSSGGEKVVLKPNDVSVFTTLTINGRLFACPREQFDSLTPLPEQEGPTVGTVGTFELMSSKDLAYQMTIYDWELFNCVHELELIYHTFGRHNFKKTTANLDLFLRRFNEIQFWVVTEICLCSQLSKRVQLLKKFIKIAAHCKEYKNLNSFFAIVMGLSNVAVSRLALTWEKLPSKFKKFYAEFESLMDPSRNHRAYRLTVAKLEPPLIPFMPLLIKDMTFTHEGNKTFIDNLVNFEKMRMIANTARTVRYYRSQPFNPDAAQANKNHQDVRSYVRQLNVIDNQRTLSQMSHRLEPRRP

[13] = biological target: Rap guanine nucleotide exchange factor 4 (Homo sapiens) (UniProt Q8WZA2); assay: Confirmatory qHTS for antagonist of cAMP-regulated guanine nucleotide exchange factor 4 (EPAC2) (AID 1645885); note: % is set by controls: 0 for no effect and ±100 for the full control effect; nearly all actives have a fitted effect of over 25% in size
[14] = biological target: Glucocorticoid receptor (Homo sapiens) (UniProt P04150); assay: GR-GFP Redistribution (AID 450;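 active = compounds whose dose series gives a full or clear partial fitted curve of increased nuclear translocation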; note: potency is the fitted concentration of half-maximal effect); details: U2OS GR-GFP nuclear translocation, laser cytometry, 2 h
[15] = biological target: Cytochrome P450 3A4 (Homo sapiens) (UniProt P08684); assay: qHTS Assay for Activators of Cytochrome P450 3A4 (AID 885); note: nearly all actives have a fitted effect of over 65% in size
Summary of the method: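 20nM CYP3A4 + 25uM Luciferin-PPXE (=KM), 200mM KPO4; cpd 10 min RT; NADPH regen, 60 min RT; stop w/ detection buffer, 20 min; luminescence. Normalized to 57 uM ketoconazole.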

[16] = biological target: Dual specificity protein kinase CLK4 (Homo sapiens) (UniProt Q9HAZ1); assay: qHTS Assay for Inhibitors of CDC-like Kinase 4 (Kinase-Glo Assay) (AID 1770); note: nearly all actives have a fitted effect of over 65% in size; note: potency is the fitted concentration of half-maximal effect
Chain of Dual specificity protein kinase CLK4 (Homo sapiens) (Q9HAZ1 whole entry, looked up): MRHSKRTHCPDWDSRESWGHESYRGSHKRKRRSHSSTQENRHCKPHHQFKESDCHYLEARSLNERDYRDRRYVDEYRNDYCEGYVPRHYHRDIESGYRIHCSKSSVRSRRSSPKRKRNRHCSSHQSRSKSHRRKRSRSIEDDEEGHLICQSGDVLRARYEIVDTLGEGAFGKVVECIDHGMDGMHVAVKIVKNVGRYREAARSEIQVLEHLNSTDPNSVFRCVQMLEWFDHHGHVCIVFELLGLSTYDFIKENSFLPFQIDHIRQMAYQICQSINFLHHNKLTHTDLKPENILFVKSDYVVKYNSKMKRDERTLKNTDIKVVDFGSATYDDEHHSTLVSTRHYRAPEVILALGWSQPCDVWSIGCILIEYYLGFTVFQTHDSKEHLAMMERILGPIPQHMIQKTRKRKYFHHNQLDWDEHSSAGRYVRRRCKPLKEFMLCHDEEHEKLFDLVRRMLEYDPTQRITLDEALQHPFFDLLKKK
Summary of the method: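 Recombinant human Clk4 (25 nM) phosphorylated RS repeat peptide (100 uM) with 1 uM ATP in Tris pH 7.5/MgCl2/EGTA/DTT/Triton buffer for 4.5 h at room temperature. Residual ATP was quantified by Kinase-Glo luciferase luminescence.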

[17] = biological target: Dual specificity protein kinase CLK4 (Homo sapiens) (UniProt Q9HAZ1); assay: qHTS Assay for Inhibitors of CDC-like Kinase 4 (ADP-Glo Assay) (AID 1771); note: nearly all actives have a fitted effect of over 70% in size; note: potency is the fitted concentration of half-maximal effect
Summary of the method: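 25 nM Clk4 with 100 uM RS repeat peptide and 1 uM ATP (final) in buffer with 2 mM MgCl2, 0.5 mM EGTA, 2.5 mM DTT, 0.01% Triton X-100; 1 h at room temperature; ADP-Glo luminescence for ADP formed.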

[18] = biological target: Dual specificity protein kinase CLK4 (Homo sapiens) (UniProt Q9HAZ1); assay: qHTS Assay for Inhibitors of CDC-like Kinase 4 (ADP-FP Assay) (AID 1795); note: % is set by controls: 0 for no effect and ±100 for the full control effect; nearly all actives have a fitted effect of over 60% in size
Summary of the method: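 Recombinant human Clk4 (6.25 nM) phosphorylated RS repeat peptide (100 uM) with 1 uM ATP in Tris pH 7.5/MgCl2/EGTA/DTT/Triton buffer for one hour. ADP was quantified by Transcreener competitive fluorescence polarization against an ADP calibration curve.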

[19] = biological target: Ubiquitin carboxyl-terminal hydrolase 1 (Homo sapiens) (UniProt O94782); assay: Inhibitors of USP1/UAF1: Pilot qHTS (AID 504865); note: nearly all actives have a fitted effect of over 35% in size; note: potency is the fitted concentration of half-maximal effect
Summary of the method: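 USP1/UAF1 complex (1nM) preincubated with compound 15 min at room temperature, then Ub-Rho substrate (150nM final) added. Fluorescence read kinetically at 480/540 nm, 6 reads every 60 seconds. Buffer: 50mM HEPES pH 7.8, 0.5mM EDTA, 0.1 mg/ml BSA, 1mM TCEP, 0.01% Tween-20.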

[20] = measured here: cell count channel max response
[21] = measured here: lipid channel max response

COc1ccc(/C=C/c2cc(OC)c(OC)cc2CC[N+](C)(C)C)cc1
inactive: Potency [1]

COc1ccc2c(c1)OC[C@H]1c3cc4c(cc3O[C@@H]21)OCO4
inactive: Potency [1]

CC1(C)CCC[C@@]2(C)C1CC[C@@](C)(O)[C@@H]2CC[C@@](C)(O)C1CO1 (stereo not given in full)
inactive: Potency [1]

COCC(=O)N1CCC2(CC1)CCN(C(=O)Nc1cccc(C#N)c1)CC2
inactive: Potency [2] > 11.4 µM | activity change, negative = inhibition [3] -4.8% | Potency [4] | activity change, negative = inhibition [5] -11.9% | activity, negative = inhibition [6] -4.23% | Potency [7] > 46 µM | outcome [8] | Potency [9] | activity change, negative = inhibition [10] 1.13% | Potency [1] | outcome [11] | outcome [12] | Potency [13]
4.68%: max response [10, 20]
4.41%: max response [10, 21]

COc1c2c(cc3c1C(CC(=O)c1c(O)c(OC)c4occc4c1OC)[N+](C)(C)CC3)OCO2 (stereo not given)
inactive: Potency [1]

COc1ccc2cnoc(=O)c2c1OC
inactive: Potency [1]

COC(=O)N1c2ccccc2C23[C@@H]4CN5CCC[C@]6(CCC12C(O)(C6)C4=O)[C@H]53
inactive: Potency [1]

COCCn1c(=O)c(CCc2ccccc2)nc2cnc(Nc3cccc(OC)c3)nc21
18.9%: max response [10, 21]
inactive: Potency [2] > 11.4 µM | activity change, negative = inhibition [3] 13.2% | activity change, negative = inhibition [5] 5.55% | activity, negative = inhibition [6] 0.869% | Potency [14] > 9.22 µM | Potency [7] > 46 µM | outcome [8] | activity change, negative = inhibition [10] -3.18% | Potency [1] | outcome [11] | outcome [12] | Potency [13]
22%: max response [10, 20]

COc1cc(C)c(CC/C(C)=C/C=C/C(C)=O)c(C)c1C
inactive: Potency [1]

COc1c2c(cc3c1C(CC(O)C(C)C)N(C)CC3)OCO2 (stereo not given)
inactive: Potency [1]

COc1ccc(/C(=C\C(=O)O)c2nccc3cc(OC)c(OC)cc23)cc1OC
inactive: Potency [1]

O=c1cnc2cnc(Oc3cccc(Cl)c3)nc2n1Cc1ccc(F)cc1
21.6%: max response [10, 21]
17.8%: max response [10, 20]
inactive: Potency [2] > 11.4 µM | activity change, negative = inhibition [3] -16% | activity change, negative = inhibition [5] -9.66% | activity, negative = inhibition [6] -7.55% | Potency [14] > 9.22 µM | Potency [7] > 46 µM | outcome [8] | Potency [9] | Potency [15] | activity change, negative = inhibition [10] 3.63% | Potency [1] | outcome [11] | outcome [12]
active: Potency [4] 15.8 µM

CC1=C(C(N)=O)N2C(=O)[C@@H](NC(=O)Cc3ccccc3)C2SC1 (stereo not given in full)
inactive: Potency [1]

C[C@@H]1Oc2ccccc2C=C1/C=C/C(=O)O
inactive: Potency [1]

COc1ccc(-n2c(=O)c(-c3cc(F)cc(F)c3)nc3cnc(N(C)C)nc32)cc1
inactive: Potency [2] > 11.4 µM | activity change, negative = inhibition [5] 17.5% | Potency [14] > 9.22 µM | Potency [7] > 46 µM | outcome [8] | Potency [9] | activity change, negative = inhibition [10] 5.64% | Potency [16] | Potency [17] | Potency [18] | Potency [19] | Potency [1] | outcome [11] | outcome [12] | Potency [13]
11.6%: max response [10, 20]
18.1%: max response [10, 21]

COc1ccc(-c2cc3ccccc3c(=O)o2)cc1
inactive: Potency [1]

FC(F)(F)c1ccccc1-c1nc(N2CCOCC2)c2ccccc2n1
28.1%: max response [10, 21]
active: Potency [16] 25.1 µM | Potency [17] 14.1 µM | Potency [19] 31.6 µM
inactive: Potency [2] > 11.4 µM | activity change, negative = inhibition [5] -3.63% | activity, negative = inhibition [6] 2.43% | Potency [14] > 46 µM | Potency [7] > 46 µM | outcome [8] | Potency [15] | activity change, negative = inhibition [10] 6.74% | Potency [1] | outcome [11] | outcome [12]
22.9%: max response [10, 20]
